Hits are enriched below; roughly 8.1% of the tested compounds scored in any of these assays.
KB-V1 MDR tox: qHTS assay for MDR1-selective chemotherapeutics: Primary screen using the drug-selected MDR subline cells KB-V1 | KB-V1 MDR cells viability, CellTiter-Glo, 72 h | Potency, µM (series often up to 46.1 µM), usual class: cytotoxic | 400,000 tested, 3.4% active; further: on the % scale 0 is the no-effect control and ±100 the full control effect; nearly all actives have a fitted effect of over 60% in size
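Cytotoxicity toward P-gp-expressing KB-V1 cells was determined as loss of CellTiter-Glo luminescence after 72 h at 37 degrees C. Compounds were tested in quantitative HTS format across a concentration range, with curves fitted to normalized data.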
SW480 rerep: A quantitative high throughput screen for small molecules that induce DNA re-replication in SW480 colon adenocarcinoma cells; SW480 DNA re-replication, Hoechst DNA content imaging, 48 h; Potency, µM (series often up to 46.1 µM), for the others: at the top dose re-replication activation, most hits filed as activators; 340,000 tested, 1.8% active; AID 624297, 2012; further: % of control where 0% means no effect; nearly all actives have a fitted effect of over 55% in size
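250 cells/well; 23 nL cpd via pin tool; 48 hr, 37 C, 5% CO2; Hoechst 40 min; imager read of total nuclear intensity, ex 405/em 500-530 nm.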
ELG1 repair inh: qHTS screen for small molecules that inhibit ELG1-dependent DNA repair in human embryonic kidney (HEK293T) cells expressing luciferase-tagged ELG1; HEK293T ELG1-luciferase reporter, luminescence, 16 h; DNA damage induced by 5-fluorouridine; Potency, µM (doses to about 46.1 µM), inactives show at the highest dose activity change, negative = inhibition, most hits filed as inhibitors; 330,000 tested, 2.3% active; AID 504467, 2011; further: on the % scale 0 is the no-effect control and ±100 the full control effect; nearly all actives have a fitted effect of over 55% in size
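Reporter activity after DNA damage by 5-fluorouridine is monitored. Compound-treated cells incubate 16 hr at 37 °C, then ONE-Glo is added for 30 min before luminescence reading.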
MCF10A rerep: A quantitative high throughput screen for small molecules that induce DNA re-replication in MCF 10a normal breast cells; MCF 10A DNA re-replication, Hoechst nuclear intensity, 48 h; Potency, µM (highest dose often 46.1 µM), for the others: top-dose activity, positive = re-replication, usual class: activators; 350,000 tested, 2.9% active; AID 624296, 2012; further: % of control where 0% means no effect; nearly all actives have a fitted effect of over 50% in size
KB-3-1 cytotox: qHTS assay for MDR1-selective chemotherapeutics: Primary screen using the parental adenocarcinoma cell KB-3-1 | KB-3-1 viability, CellTiter-Glo ATP luminescence, 72 h | 400,000 tested, 1.4% active | Potency, µM (series often up to 46.1 µM), actives largely listed as cytotoxic; further: on the % scale 0 is the no-effect control and ±100 the full control effect; nearly all actives have a fitted effect of over 60% in size
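72 h, 37 °C compound treatment of KB-3-1 parental cells; CellTiter-Glo added, 10 min, luminescence read. Data corrected against DMSO-only plates and normalized before curve fitting.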
* marks the source's active call; other numbers are inactive results; i = inactive; ? = inconclusive; / = no result shown; [ ] = another dose, or the depositor's remark. The call rests on the fitted dose curve; in most records, active means well fitted curve in the direction sought with a large enough effect; inconclusive means small, poorly fitted or top-dose-only effect, or another doubt; inactive means no such curve, though single readings can be large; an effect the other way counts as inactive or inconclusive. Potency means the concentration at half of the fitted maximal effect.

SMILES	KB-V1 MDR tox	SW480 rerep	ELG1 repair inh	MCF10A rerep	KB-3-1 cytotox
CCOC(=O)C1CCN(C(=O)c2ccc3c(c2)OCCO3)CC1	i	-6%	?	-4%	i
CCOC(=O)c1cc2c(c(-c3ccccc3)n1)[C@@H](CCO)N(S(=O)(=O)C(C)(C)C)C2	i	-116%	/	16%	i
CN(Cc1ccc(OC(F)F)cc1)C(=O)/C=C/c1ccc(S(=O)(=O)N2CCOCC2)cc1	i	-6%	16µM*	11%	i
NN1C(=O)NC(c2ccccc2)(c2ccccc2)C1=O	i	11%	1%	0.73µM*	i
CCN1CCCC1CNC(=O)c1cc2c(-c3ccc(Cl)cc3)nn(C)c2s1 (stereo not given)	?	21µM*	-1%	?	?
COc1ccc(Cn2c(C3CC3)nc3ccc(NC(=O)C4CC4)cc3c2=O)cc1	23µM*	14%	?	9%	?
COc1ccc(NS(=O)(=O)c2ccc(NC(=O)c3ccc(CN4CCOCC4)cc3)cc2)cc1	i	?	-9%	?	?
O=[N+]([O-])c1ccc(Nc2nc(NCCN3CCOCC3)nc(Nc3ccc(I)cc3)n2)cc1	i	/	/	/	?
CC1(C(=O)NS(=O)(=O)c2cccc(OC(F)F)c2)CCN1C(=O)c1ccco1 (stereo not given)	i	/	/	/	i
Cc1ccc(C(=O)NNC2=Nc3cccc4cccc2c34)cc1	9.2µM*	-4%	-4%	6%	?
Cc1ccc(NC(=O)c2nc[nH]c2C(=O)N2CCN(C(=O)OC(C)(C)C)CC2)cc1	i	-6%[9.22 µM]	?	?	i
COC(=O)C1=CN(c2ccc(C(C)(C)C)cc2)C(N)=C(C#N)C1c1ccc(OC)cc1 (stereo not given)	?	/	/	/	i
Oc1ccc(N2CCN(c3ncnc4sc5c(c34)CCC5)CC2)cc1	i	?	?	13µM*	i
COc1ccc(-c2cc(-c3c(O)c(OC)c4occc4c3OC)[nH]n2)cc1OC	?	-1%	26µM*	22%	i
COc1cc(C(=O)Nc2ccc(NC(=O)c3ccccc3)nc2)cc(OC)c1OC	?	-7%	?	15%	i
CCC[C@H]1C[C@H](C(=O)N[C@@H]([C@H]2O[C@@H](SC)[C@@H](O)[C@@H](O)[C@@H]2O)[C@H](C)Cl)N(C)C1	/	3%	/	1%	/
CCCCc1nn2c(=O)cc(COC(=O)c3cccc(NC(=O)c4cccs4)c3)nc2s1	i	/	/	/	i
C=C1C(=O)c2sccc2C(c2ccc(OC)c(OC)c2)C1COC(C)=O (stereo not given)	?	?	/	18%	?
COc1ccc(S(=O)(=O)NCC2CCCN(C(=O)CCSC)C2)cc1 (stereo not given)	i	-3%	0%	-6%	i
O=C(c1ccc(Cl)c(S(=O)(=O)N2CCCC2)c1)N1CCN(c2ccccc2)CC1	?	-3%	16µM*	-27%	i
COc1ccc(CCNC(=O)/C(C#N)=C2\N=C(NC(=O)c3ccco3)c3ccccc32)cc1	i	?	7.3µM*	?	i
CC(/C=C/c1ccco1)=N\NC(=O)C(O)c1ccccc1 (stereo not given)	i	0%	?	23µM*	i
Cc1nc2ccccc2c2c1CC(C(C)(Cl)Br)O2 (stereo not given)	4.6µM*	-19%	?	2%	?
N#Cc1c(-c2ccccc2)nc(-c2ccccc2)nc1N1CCOCC1	i	-5%	15µM*	?	i
CC(=O)Nc1sc(C)c(C)c1C(=O)OCC(=O)NCc1ccc(Cl)cc1	i	-18%	16%	2%	i
O=C(/C=C/c1ccc(S(=O)(=O)N2CCOCC2)cc1)Nc1cc(F)ccc1F	i	-9%	?	?	i
COc1ccc(-c2nc(-c3cccc(C)c3)nc(N3CCN(C)CC3)c2C#N)cc1	4.6µM*	?	-10%	?	5.8µM*
CC(=O)c1cccc(-c2ccnc3c2CC(C(=O)NCc2cccs2)O3)c1 (stereo not given)	2.3µM*	/	/	/	1µM*
O=C(NNC(=O)c1cc(-c2ccccc2)nc2ccccc12)Nc1cccc(Cl)c1	?	-4%	?	12µM*	i

Screening results (PubChem)
